Assay [1] in a line: qHTS assay to identify aromatase inhibitors - cell viability counter screen (AID 743084).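 Further: cells stimulated with testosterone during compound exposure; nearly all actives have a fitted effect of over 55% in size.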 Further: potency means the concentration at half of the fitted maximal effect.
The nature of assay [2]: qHTS assay to identify small molecule that activate the aryl hydrocarbon receptor (AhR) signaling pathway - cell viability counter screen (AID 743086). Further: nearly all actives have a fitted effect of over 45% in size. Further: potency means the concentration at half of the fitted maximal effect.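 On viability change, negative = cytotoxic: HepG2 liver cells carrying the AhR DRE luciferase reporter; series mostly up to about 70 µM.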 A digest of the protocol:
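HepG2-AhR-luc (HG2L7.5c1) cells, 4000/well, were preincubated 5 h at 37C, exposed to compound in qHTS format for 24 hr at 37C, then given CellTiter-Fluor for 30 min; viability was read as fluorescence in the reporter wells.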

Assay [3] deals with Peroxisome proliferator-activated receptor gamma (Homo sapiens) (UniProt P37231). The assay can be described thus: qHTS assay to identify small molecule agonists of the peroxisome proliferator-activated receptor gamma (PPARg) signaling pathway (AID 743094; active means well fitted activation curve with a large enough effect in the signal ratio in the repeat runs, not every such curve was filed as active; the % refers to the signal ratio). The method in brief: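 Reporter activation was scored by fluorescence of cleaved LiveBLAzer B/G substrate (1 h, room temperature) in PPARg-bla HEK293H cells previously treated 17 h at 37C with DMSO-dissolved compounds.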
Peroxisome proliferator-activated receptor gamma (Homo sapiens), sequence (P37231 whole entry, looked up): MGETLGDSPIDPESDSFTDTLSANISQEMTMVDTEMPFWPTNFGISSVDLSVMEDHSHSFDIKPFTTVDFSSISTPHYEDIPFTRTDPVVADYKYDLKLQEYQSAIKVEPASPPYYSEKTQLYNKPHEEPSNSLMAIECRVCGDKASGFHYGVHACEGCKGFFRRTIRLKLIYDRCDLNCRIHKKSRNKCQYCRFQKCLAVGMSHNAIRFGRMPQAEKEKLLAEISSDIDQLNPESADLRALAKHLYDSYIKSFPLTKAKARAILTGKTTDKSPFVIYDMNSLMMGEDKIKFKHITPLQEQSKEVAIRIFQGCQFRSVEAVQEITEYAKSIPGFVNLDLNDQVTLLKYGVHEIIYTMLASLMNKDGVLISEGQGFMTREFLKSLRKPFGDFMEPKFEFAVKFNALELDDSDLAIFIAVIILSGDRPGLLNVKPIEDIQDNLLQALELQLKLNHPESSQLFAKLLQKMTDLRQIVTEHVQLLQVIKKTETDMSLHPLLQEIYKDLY

Assay [4] shares this target. The experiment in a line: qHTS assay to identify small molecule antagonists of the peroxisome proliferator-activated receptor gamma (PPARg) signaling pathway (AID 743191; calls by dose curve; further: series mostly up to about 63 µM; nearly all actives have a fitted effect of over 30% in size). The method in brief:
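GeneBLAzer PPARg UAS-bla HEK293H cells carrying a UAS-driven beta-lactamase reporter were plated at 3000 cells/well, preincubated 5 h at 37C, then given compound for 17 h at 37C; LiveBLAzer B/G FRET substrate was read after 1 h at room temperature.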

Assay [5] can be described thus: qHTS assay for small molecule agonists of the antioxidant response element (ARE) signaling pathway (AID 743202; active means well fitted activation curve with a large enough effect in the signal ratio in the repeat runs, not every such curve was filed as active; the % refers to the signal ratio). The method in brief:
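Following a 16 h, 37 C exposure of reporter HepG2 cells (ARE-driven beta-lactamase, 2,000 cells/well) to compounds, FRET substrate was applied for 2 h at room temperature and fluorescence intensity recorded.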

Assay [6] is described as follows: qHTS assay for small molecule activators of the heat shock response signaling pathway - cell viability counter screen (AID 743209). Further: nearly all actives have a fitted effect of over 50% in size. The method in brief: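 Viability of HSE-bla HeLa cells is measured with CellTiter-Glo in the wells already used for the reporter read. Compound exposure lasts 5 h at 37 C, and luminescence is read after 30 min at room temperature.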

A short description of assay [7]: qHTS assay for small molecule activators of the heat shock response signaling pathway (AID 743210; active means well fitted activation curve with a large enough effect in the signal ratio in the repeat runs, with a control signal flat, not every such curve was filed as active; the % refers to the signal ratio; further: series mostly up to about 63 µM). The method in brief:
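Heat shock element–beta-lactamase HeLa reporter cells; qHTS with compounds for 5 h at 37 C; detection by FRET substrate fluorescence after 2.5 h at RT.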

The target of assay [8] is Bile acid receptor (Homo sapiens) (UniProt Q96RI1). The assay can be described thus: qHTS assay to identify small molecule antagonists of the farnesoid-X-receptor (FXR) signaling pathway (AID 743217; active means well fitted inhibition curve with a large enough effect in the signal ratio in the repeat runs, not every such curve was filed as active; the % refers to the signal ratio). The method in brief: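 Screen of the Tox21 10K library in quantitative HTS format using FXR-UAS-bla HEK 293T reporter cells. Agonist chenodeoxycholic acid, 50 uM final, added with compounds; 16 h incubation at 37 °C; beta-lactamase FRET fluorescence measured.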
Bile acid receptor (Homo sapiens), sequence (Q96RI1 whole entry, looked up): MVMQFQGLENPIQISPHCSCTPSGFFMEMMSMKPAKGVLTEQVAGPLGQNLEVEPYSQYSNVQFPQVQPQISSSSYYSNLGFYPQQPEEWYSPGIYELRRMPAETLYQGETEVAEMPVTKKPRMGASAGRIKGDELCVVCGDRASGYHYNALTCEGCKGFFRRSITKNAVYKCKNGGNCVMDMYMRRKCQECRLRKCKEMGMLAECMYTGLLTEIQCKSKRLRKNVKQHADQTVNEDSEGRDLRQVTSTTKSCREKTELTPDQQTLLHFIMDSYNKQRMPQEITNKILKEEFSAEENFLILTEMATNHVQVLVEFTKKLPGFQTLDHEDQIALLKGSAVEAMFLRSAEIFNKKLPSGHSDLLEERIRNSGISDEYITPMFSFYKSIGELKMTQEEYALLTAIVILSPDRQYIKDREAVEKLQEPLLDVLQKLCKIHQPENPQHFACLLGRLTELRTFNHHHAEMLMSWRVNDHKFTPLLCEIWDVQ

The target is the same in assay [9]. The experiment in a line: qHTS assay to identify small molecule agonists of the farnesoid-X-receptor (FXR) signaling pathway (AID 743220; active means well fitted activation curve with a large enough effect in the signal ratio in the repeat runs, not every such curve was filed as active; the % refers to the signal ratio). The method in brief:
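FXR-UAS-bla HEK 293T cells carrying a UAS-driven beta-lactamase reporter were plated for 5 h at 37C/5% CO2, then exposed to DMSO-dissolved Tox21 10K compounds for 16 h at 37C. A LiveBLAzer B/G FRET substrate was loaded for 2 h at room temperature before fluorescence reading.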

In assay [10] the target is Vitamin D3 receptor (Homo sapiens) (UniProt P11473). The assay can be described thus: qHTS assay to identify small molecule agonists of the vitamin D receptor (VDR) signaling pathway (AID 743222; calls by dose curve). The method in brief:
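Fluorescence from cleaved LiveBLAzer B/G FRET substrate served as readout. VDR-bla cells had been treated 16 h at 37C with test compounds in DMSO, following a 4 h settling period, and substrate was loaded for 2 h at RT.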

Assay [11] in a line: qHTS assay to identify small molecule antagonists of the peroxisome proliferator-activated receptor gamma (PPARg) signaling pathway - cell viability counter screen (AID 743194). Further: nearly all actives have a fitted effect of over 55% in size. A digest of the protocol: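 PPARg-UAS-bla HEK293H cells were plated, rested 5 h at 37 C, then treated with compounds plus rosiglitazone (50 nM final) for 17 h at 37 C; viability was then read by CellTiter-Glo luminescence after 30 min at room temperature.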

The nature of assay [12]: qHTS assay for small molecule agonists of the antioxidant response element (ARE) signaling pathway - cell viability counter screen (AID 743203; calls by dose curve; further: nearly all actives have a fitted effect of over 55% in size). The method in brief:
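Viability counter screen: stably transfected ARE-bla HepG2 line, 16 hrs compound exposure at 37C/5% CO2, ATP-based CellTiter-Glo luminescence measured in the reporter wells.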

Assay [13] can be described thus: qHTS assay to identify small molecule agonists of the peroxisome proliferator-activated receptor delta (PPARd) signaling pathway - cell viability counter screen (AID 743211). Further: nearly all actives have a fitted effect of over 55% in size. The method in brief: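 Viability of GeneBLAzer PPARd UAS-bla HEK293H cells was assessed after 17 h compound incubation at 37C, using CellTiter-Glo reagent added after the reporter read and luminescence recorded 30 min later.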

For assay [14], the target named is Peroxisome proliferator-activated receptor delta (Homo sapiens) (UniProt Q03181). The assay can be described thus: qHTS assay to identify small molecule agonists of the peroxisome proliferator-activated receptor delta (PPARd) signaling pathway (AID 743212; calls by dose curve). A digest of the protocol:
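Beta-lactamase reporter read by fluorescence (LiveBLAzer B/G FRET, 2 h, room temperature). Test agents, in DMSO, incubated at 37 C with PPARd-bla HEK293H cells.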

Assay [15] can be described thus: qHTS assay to identify small molecule antagonists of the peroxisome proliferator-activated receptor delta (PPARd) signaling pathway - cell viability counter screen (AID 743213). Further: nearly all actives have a fitted effect of over 50% in size. The method in brief: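 HEK293H cells with the PPARd UAS-bla reporter, co-treated 17 h at 37 C with compounds and L165041 (300 nM final), were lysed with CellTiter-Glo. Luminescence indicated viable cell content.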

The nature of assay [16]: qHTS assay to identify small molecule antagonists of the farnesoid-X-receptor (FXR) signaling pathway - cell viability counter screen (AID 743221; active means well fitted cell-killing curve with a large enough effect in the repeat runs, not every such curve was filed as active; further: nearly all actives have a fitted effect of over 50% in size). The method in brief:
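Quantitative HTS of the Tox21 10K library run in parallel with the beta-lactamase reporter read. HEK 293T cells carrying a UAS-driven bla reporter got compound and 50 uM CDCA (final) for 16 h; ATP-based luminescence followed.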

The target of assay [17] is Vitamin D3 receptor (Homo sapiens) (UniProt P11473). The assay can be described thus: qHTS assay to identify small molecule antagonists of the vitamin D receptor (VDR) signaling pathway (AID 743223; active means well fitted inhibition curve with a large enough effect in the signal ratio in the repeat runs, not every such curve was filed as active; the % refers to the signal ratio). A digest of the protocol: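 Fluorescence from LiveBLAzer B/G FRET substrate, read after 2 h at room temperature, reflects beta-lactamase reporter activity in VDR-bla cells treated 16 h at 37C with compounds and agonist 1alpha,25-dihydroxyvitamin D3 (3 nM final).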
Vitamin D3 receptor (Homo sapiens), sequence (P11473 whole entry, looked up): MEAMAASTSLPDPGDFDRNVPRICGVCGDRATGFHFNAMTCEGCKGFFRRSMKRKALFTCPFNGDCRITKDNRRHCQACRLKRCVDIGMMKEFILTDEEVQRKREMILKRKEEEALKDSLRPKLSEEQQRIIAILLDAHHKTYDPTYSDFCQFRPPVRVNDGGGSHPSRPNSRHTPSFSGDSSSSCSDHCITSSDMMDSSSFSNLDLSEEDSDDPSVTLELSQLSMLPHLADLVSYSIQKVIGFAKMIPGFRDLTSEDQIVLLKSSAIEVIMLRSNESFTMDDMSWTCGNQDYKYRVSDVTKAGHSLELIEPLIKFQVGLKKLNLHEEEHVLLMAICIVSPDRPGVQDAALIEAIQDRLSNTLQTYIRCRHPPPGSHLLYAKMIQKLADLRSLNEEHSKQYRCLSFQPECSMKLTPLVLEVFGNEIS

Assay [18] has as its target Aryl hydrocarbon receptor (Homo sapiens) (UniProt P35869). The experiment in a line: qHTS assay to identify small molecule that activate the aryl hydrocarbon receptor (AhR) signaling pathway (AID 743085).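 Further: HG2L7.5c1 human HepG2 liver cells with stably integrated DRE-driven firefly reporter; series mostly up to about 70 µM; nearly all actives have a fitted effect of over 15% in size.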 The method in brief: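 Steps: seed HepG2-AhR-luc cells; allow 5 h at 37C; pin-transfer test compound or vehicle; incubate 24 h at 37C; add viability dye (30 min, 37C) and read fluorescence; add luciferase substrate (30 min, RT) and read luminescence.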

A short description of assay [19]: qHTS assay to identify small molecule agonists of the farnesoid-X-receptor (FXR) signaling pathway - cell viability counter screen (AID 743218). Further: nearly all actives have a fitted effect of over 45% in size. The method in brief:
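Viability of FXR-bla HEK 293T cells is measured by ATP-based CellTiter-Glo luminescence following 16 h compound treatment at 37 C and a prior 2 h room-temperature beta-lactamase substrate step.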

Assay [20] has as its target Peroxisome proliferator-activated receptor delta (Homo sapiens) (UniProt Q03181). The assay can be described thus: qHTS assay to identify small molecule antagonists of the peroxisome proliferator-activated receptor delta (PPARd) signaling pathway (AID 743215; active means well fitted inhibition curve with a large enough effect in the signal ratio in the repeat runs, not every such curve was filed as active; the % refers to the signal ratio;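 further: cells stimulated with agonist L165041 at 300 nM final during compound exposure; series mostly up to about 62 µM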). The method in brief:
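Plated HEK293H PPARd-bla cells rested 5 h at 37 C and 5% CO2. Compound, then agonist L165041 at 300 nM final, was added; 17 h at 37 C followed. Substrate loading, 2 h room temperature, fluorescence measured.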

Results filed as inconclusive are left out. Values without a mark were called inactive. Activity calls are given as the source filed them. Unless noted, the call rests on the fitted dose curve; in most records, active means well fitted curve in the direction sought with a large enough effect in the repeat runs; inconclusive means weak or mixed curves; inactive means no such curve, though single readings can be large; an effect the other way counts as inactive or inconclusive.
On the % scale 0 is the no-effect control and ±100 the full control effect.

Aryl hydrocarbon receptor (Homo sapiens), sequence (P35869 whole entry, looked up): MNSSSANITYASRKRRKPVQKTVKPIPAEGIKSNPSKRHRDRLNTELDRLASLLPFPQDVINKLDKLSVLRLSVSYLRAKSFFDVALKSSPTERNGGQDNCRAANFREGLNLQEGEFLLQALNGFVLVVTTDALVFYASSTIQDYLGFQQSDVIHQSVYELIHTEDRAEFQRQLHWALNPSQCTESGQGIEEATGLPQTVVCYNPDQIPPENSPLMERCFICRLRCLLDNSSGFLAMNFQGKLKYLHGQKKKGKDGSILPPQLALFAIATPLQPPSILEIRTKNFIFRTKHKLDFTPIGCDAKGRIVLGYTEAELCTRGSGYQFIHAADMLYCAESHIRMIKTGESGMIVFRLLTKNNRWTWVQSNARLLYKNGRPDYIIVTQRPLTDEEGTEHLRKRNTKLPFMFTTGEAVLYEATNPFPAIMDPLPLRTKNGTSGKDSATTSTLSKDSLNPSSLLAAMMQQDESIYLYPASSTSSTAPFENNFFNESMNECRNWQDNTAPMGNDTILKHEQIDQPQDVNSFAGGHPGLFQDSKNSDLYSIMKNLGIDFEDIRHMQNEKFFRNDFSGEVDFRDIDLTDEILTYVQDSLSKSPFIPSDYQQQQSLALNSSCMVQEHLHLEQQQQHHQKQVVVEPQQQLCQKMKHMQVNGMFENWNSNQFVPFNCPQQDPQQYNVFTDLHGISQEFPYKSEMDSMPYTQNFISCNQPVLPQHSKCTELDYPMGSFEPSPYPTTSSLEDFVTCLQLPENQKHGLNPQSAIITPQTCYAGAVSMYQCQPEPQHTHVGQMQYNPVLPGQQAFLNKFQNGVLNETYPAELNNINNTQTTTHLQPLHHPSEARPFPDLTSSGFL
Peroxisome proliferator-activated receptor delta (Homo sapiens), sequence (Q03181 whole entry, looked up): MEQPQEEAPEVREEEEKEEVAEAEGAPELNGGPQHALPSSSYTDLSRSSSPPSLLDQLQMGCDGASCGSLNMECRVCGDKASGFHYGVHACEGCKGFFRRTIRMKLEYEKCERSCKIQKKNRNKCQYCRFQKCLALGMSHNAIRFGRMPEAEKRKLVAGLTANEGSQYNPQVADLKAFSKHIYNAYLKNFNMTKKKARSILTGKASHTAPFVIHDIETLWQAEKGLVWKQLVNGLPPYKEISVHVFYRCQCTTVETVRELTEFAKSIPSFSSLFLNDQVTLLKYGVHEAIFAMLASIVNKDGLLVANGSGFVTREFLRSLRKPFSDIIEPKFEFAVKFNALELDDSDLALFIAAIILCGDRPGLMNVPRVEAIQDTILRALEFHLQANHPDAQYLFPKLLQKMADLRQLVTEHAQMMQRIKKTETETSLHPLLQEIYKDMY

As for `C=CCOc1c(Br)cc(Br)cc1Br`, the Potency entry in assay [1], in assay [2], in assay [4] and in assay [5] was “inactive” throughout. Also, the compound was called inactive in [3], in assay [6], in assay [7], in [8], in assay [9] and in assay [10].

In the case of `COc1ccc(N=Nc2cc(C)c(N=Nc3ccc(S(=O)(=O)O)cc3)cc2OC)cc1`, the Potency in [1] and in assay [2] was 48.6 µM (active) in each case. Further, the result in [3], in assay [11], in [12], in [6], in assay [7] and in [13] was inactive. Moreover, the compound was classed as inactive in assay [14], in assay [15], in assay [16] and in assay [17].

With `Nc1cc(Cl)cc(S(=O)(=O)O)c1O`, the Potency result in [1], in assay [18], in [2] and in [19] was “inactive” each time. Also, the outcome in assay [11], in assay [12], in assay [6], in assay [7], in assay [13] and in [15] was inactive. Moreover, the outcome in assay [16] and in assay [17] was inactive.

For the compound `CC(C)c1ccccc1O`, the Potency entry in [1], in [18], in [2], in [5] and in [19] was “inactive” each time. For the same compound, the compound was classed as inactive in assay [12], in assay [6], in assay [7], in [13], in assay [14] and in [15]. The call in assay [20], in assay [8], in assay [16], in assay [10] and in assay [17] was inactive.

Consider `CCC(CO)CO`, for which the Potency result in assay [1], in assay [18], in assay [4], in [5] and in assay [19] was “inactive” in each case. Moreover, the result in assay [3], in assay [12], in assay [6], in [7], in assay [13] and in assay [14] was inactive. For the same compound, the result in [15], in [16] and in [10] was inactive.

As to `CC(C)(C)NCCO`, the Potency result in [1], in assay [2], in [4], in assay [5] and in assay [19] was “inactive” each time. For the same compound, the outcome in assay [3], in assay [11], in assay [12], in assay [6], in [7] and in assay [13] was inactive. Moreover, the call in [14], in [15], in assay [20], in assay [16], in assay [10] and in assay [17] was inactive.

Regarding `O=CO`, the activity change, negative = cytotoxicity in assay [1] is -4.37% [at 8.47 µM]; in assay [11], 15.3% [at 5.95 µM]; in assay [6], 8.14% [at 5.95 µM]; in assay [13] it was 1.94% [at 5.95 µM]; in assay [16], -2.88% [at 5.95 µM]. In addition, the activation in assay [18] is 0.579% [at 8.47 µM]; in assay [5], -2.02% [at 8.36 µM]; in assay [7], -1.54% [at 5.95 µM]; in assay [9], -0.16% [at 5.95 µM]; in assay [10], -1.04% [at 6.01 µM]. The viability change, negative = cytotoxic in assay [2] was -0.0332% [at 8.47 µM]; in assay [12], -3% [at 8.36 µM]; in assay [15], 11.9% [at 6.26 µM]. For the same compound, the activity change, negative = inhibition in assay [8] was -0.433% [at 5.95 µM]; in assay [17], 3.44% [at 6.95 µM].

`O=S(=O)(O)CCO`: the Potency entry in assay [1], in [2], in assay [5] and in assay [19] was “inactive” in each case. In addition, the compound was called inactive in [3], in assay [12], in assay [6], in [7], in [13] and in [14]. Moreover, the result in assay [15], in assay [20], in assay [16], in assay [10] and in assay [17] was inactive.

Values taken from PubChem BioAssay (Tox21).
